Experimental data as given in ChEMBL document CHEMBL3988442, “University of Dundee, Small-Polar-MMV Screening Library” (2021).
In all, about 48,000 compounds went through this assay and about 13,000 (27%) showed an effect of 50% or more. The list shows a part of the results.

The compounds below were run on Wolbachia pipientis (assay: Anti-Wolbachia Cell-Based Screen). Conditions: 5 µM.
Format: functional
Design: scale not given: in the data most compounds retested in dose-response had high values

Row | SMILES | Percent Effect
1 | CN(C)Cc1ccnc(NS(=O)(=O)CCc2ccccc2)c1 | -12.88%
2 | Fc1ccc(CN2CCC3(CC2)CCN(Cc2nccs2)CC3)cc1.O=C(O)C(F)(F)F.O=C(O)C(F)(F)F | 3.556%
3 | O=C(CCc1ccc(Cl)s1)N1CCC(N2CCNC2=O)CC1 | 39.9%
4 | CCn1nnc2c1C(COCCN(C)C)CN(Cc1ccc(C)s1)C2.O=C(O)C(F)(F)F.O=C(O)C(F)(F)F (stereo not drawn) | 104.1%
5 | OCC1CCCN(c2ncnc3c2Cc2ccccc2OC3)C1 (stereo not drawn) | 5.574%
6 | CNC(=O)C1Cn2ccnc2C2(CCN(c3ccc(C)nn3)CC2)O1 (stereo not drawn) | 1.376%
7 | Cc1cnn(CC2CCCN2C(=O)c2cc3ccccc3c(=O)[nH]2)c1 (stereo not drawn) | 122.8%
8 | CC(C)c1nc2oc(C(=O)N3CCOCC3)c(N)c2c2c1CCCC2 | 100.5%
9 | CC(=O)N1CCC(Nc2ccc(Br)cc2C#N)C1 (stereo not drawn) | -20.23%
10 | Cc1cc(NCc2cccnc2)n2nc(C)cc2n1 | 12.04%
11 | Cc1ccc(C2CCCN2Cc2nc3c(cnn3C)c(=O)[nH]2)cc1C (stereo not drawn) | 2.271%
12 | COC1CN(C(=O)C2CC2)CCC(=O)N(C)c2ccccc21 (stereo not drawn) | 115%
13 | Cc1n[nH]c(C)c1CNc1nc(-c2ccco2)nc2c1CCNCC2 | 0.9084%
14 | O=C(Nc1ccn(Cc2cccc3cccnc23)n1)C1COCCO1 (stereo not drawn) | -13.67%
15 | O=C1CO[C@@H]2CN(S(=O)(=O)c3ccc(F)cc3)C[C@H]2N1 | 87.78%
16 | CN1CCN(c2ncnc3c2CCN(Cc2nccn2C)CC3)CC1 | -1.995%
17 | O=C1CNc2ncnc(Nc3cnn(Cc4cccc(F)c4)c3)c2N1 | 115.2%
18 | Cc1cc(C)n(-c2cncc(NCCNC(=O)C(C)C)n2)n1 | 1.534%
19 | CCN(CC)CCNc1c(-c2ccccc2)c(=O)c1=O | 104.3%
20 | COc1nccnc1N1CCC2(CC1)[C@H](O)C[C@@H]2OCCN(C)C | -0.5657%
21 | C/C=C(\C)CN(CCN1CCOCC1)Cc1ccco1 | 118.7%

Row | SMILES | Percent Effect
22 | NCC1Cn2nnc(-c3cccc(F)c3)c2CO1 (stereo not drawn) | -2.933%
23 | Cn1ccnc1-c1ccc(NCC2COc3ccccc3O2)nn1 (stereo not drawn) | -1.636%
24 | Cc1ccc(N2C[C@H]3OCC[C@H]3[C@H](C(=O)NC3CCC3)C2)nn1 | -15.47%
25 | C[C@@H]1CN(Cc2cc(C(F)(F)F)ccc2F)CC[C@@]1(O)C1CC1 | 18.84%
26 | Cc1c[nH]nc1C1CCCN1Cc1nccn1C.O=CO (stereo not drawn) | 95.89%
27 | Cc1cc(NC(=O)CN2CCCC(Cn3cncn3)C2)no1 (stereo not drawn) | -8.5%
28 | COCCS(=O)(=O)NC(C)c1ccc(-n2nc(C)cc2C)cc1 (stereo not drawn) | -14.21%
29 | Cc1cc(I)c2c(c1)C(=O)C(CN1CCCC1)(CN1CCCC1)CO2 | 118.1%
30 | CN(C1CCCCC1)S(=O)(=O)N1CCN(Cc2ccon2)CC1 | -9.326%
31 | CC(C)(C)c1coc([C@@H]2COCCN2Cc2ncc[nH]2)n1 | -0.9304%
32 | O=C(C1CC(=O)N(c2ccccc2Br)C1)N1CCN(CC(F)(F)F)CC1 (stereo not drawn) | 5.588%
33 | CCc1nc(C(=O)NCc2ccc(N3CCNC(=O)C3)c(F)c2)c[nH]1 | -14.99%
34 | Cc1noc(NCc2ccc(F)cc2)n1 | 5.861%
35 | CN(C)CC1(O)CCCN(C(=O)Cc2ccc(Cl)c(Cl)c2)C1 (stereo not drawn) | 6.381%
36 | CC(Cn1cncn1)NCc1nncn1C1CCCCC1 (stereo not drawn) | -14%
37 | CC(C)(C)n1ncc(NCC(O)c2ccccc2)c(Cl)c1=O (stereo not drawn) | 108.9%
38 | CCn1ccnc1CN1CCCN(C(=O)c2sccc2C#N)CC1 | 2.639%
39 | CN(C)C(=O)N1CCN(Cc2nnc(C(C)(C)C)o2)CC1 | 5.287%
40 | CN(C)C(C(=O)Nc1nccs1)c1c(F)cccc1Cl (stereo not drawn) | -1.745%
41 | NC(=O)CC1CCN(C(=O)c2cnc(-c3ccccc3F)s2)CC1 | 1.886%
42 | Cc1nc(CN(C)C2CCN(CC3CCCCC3)C2)no1 (stereo not drawn) | 12.52%

Row | SMILES | Percent Effect
43 | O=c1cc(Cn2ccnc2)nc2n1CCCN(CC1CCOCC1)C2 | -2.581%
44 | CCN(CC)CCSc1nnc(N2CCN(c3ccccc3)CC2)s1 | -12.7%
45 | Cn1cc(CN2C[C@@H](NC(=O)c3cscn3)[C@H]3OCCC[C@H]32)cn1.O=C(O)C(F)(F)F.O=C(O)C(F)(F)F | -10.62%
46 | Cc1cc(C)n(CCNCc2cc(-c3ccccc3)c[nH]c2=O)n1 | 81.59%
47 | Cc1cc(CN2CCC(C(=O)O)(n3ccc(-c4ccco4)n3)CC2)on1 | 185.7%
48 | CCc1cnc(N2CCC3(CC2)CCN(c2cnn(C)c2)C3=O)nc1 | -11.71%
49 | CCc1ccc(CN2CCC(CNC(=O)c3ccc(C)nc3)C2)nc1 (stereo not drawn) | 20.32%
50 | CCc1noc(C(C)N2CCCN(Cc3noc(C4CC4)n3)CC2)n1 (stereo not drawn) | 8.614%
51 | Cc1nc2c(c(N3CCCC(CO)C3)n1)CCN(Cc1ccco1)CC2 (stereo not drawn) | -5.863%
52 | CN1CCCN(C[C@@H]2CN(c3nc(C(N)=O)cs3)C[C@@H]2CO)CC1 | 120.2%
53 | CCn1nc(C)c(CN2CCC(c3ccc(C(=O)O)cc3)C2)c1C (stereo not drawn) | -3.844%
54 | Nc1cc(C(=O)N2CCC3(CC2)Nc2ccccc2NC3=O)ccn1 | 3.743%
55 | N#CCCN(CC1CCCO1)C(=O)c1ccc(C#N)cc1 (stereo not drawn) | 122.3%
56 | Cl.NC(=O)CCc1cccc(C2CCNCC2)n1 | 115.3%
57 | Cn1ccc(CN2CCC(OCc3ccccc3)CC2)cc1=O | 85.88%
58 | O=C(NC[C@H]1OC[C@@H](NCc2ccccc2)[C@@H]1O)Nc1ccccc1 | -15.87%
59 | Cc1nn(C)c(C)c1CC(=O)N1CCC(N(C)c2cccnn2)CC1 | -21.95%
60 | OC(CN1CCOCC1)c1cc(Cl)ccc1Cl (stereo not drawn) | 1.615%
61 | Cn1ccnc1CN1CCC2(CC1)CC(Nc1ccccn1)CO2 (stereo not drawn) | -5.655%
62 | Cc1nc(N(C)Cc2cccc(O)c2)nc2cc(S(C)(=O)=O)ccc12 | -16.37%
63 | Cc1nc(C)n(CC2CCCN(CCCOc3ccc(F)cc3)C2)n1 (stereo not drawn) | 86.71%
